# Data as given in PubChem BioAssay (NCATS).
# Inconclusive results are not listed. Active and inactive are the calls of the source. Calls come from the whole dose curve; as a rule, active = well fitted inhibition curve with a large enough effect; inconclusive = small, poorly fitted or top-dose-only effect; inactive = flat fitted curve, though single readings scatter.
# Columns and labels:
# Assay in all cases: qHTS profiling for inhibitors of Plasmodium falciparum proliferation (AID 504749); note: nearly all actives have a fitted effect of over 60% in size
# Details in all cases: P. falciparum in erythrocytes, SYBR Green DNA, 72 h; series mostly up to 28.7 µM
# CP291 = tested on: CP291
# Summary of the method: (§1)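 P. falciparum-infected erythrocytes (0.3% parasitemia, 2.5% hematocrit final) were exposed to compounds for 72 h at 37 C in 5% CO2, then lysed with SYBR Green buffer overnight at room temperature; parasite DNA fluorescence was normalized to artemisinin and DMSO controls.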
# CP297 = tested on: CP297
# Summary of the method: as §1
# CP305 = tested on: CP305
# Summary of the method: as §1
# CP315 = tested on: CP315
# Summary of the method: as §1
# CP325 = tested on: CP325
# Summary of the method: as §1
# CP329 = tested on: CP329
# Summary of the method: as §1
# CP335 = tested on: CP335
# Summary of the method: as §1
# DFO2036 = tested on: DFO2036
# Summary of the method: as §1
# DIV14 = tested on: DIV14
# Summary of the method: as §1
# DIV17 = tested on: DIV17
# Summary of the method: as §1
# Potency is the fitted concentration of half-maximal effect.
Compound,Potency (CP291),Potency (CP297),Potency (CP305),Potency (CP315),Potency (CP325),Potency (CP329),Potency (CP335),Potency (DFO2036),Potency (DIV14),Potency (DIV17)
Nc1ncnc2nc[nH]c12,inactive,inactive,inactive,inactive,inactive,inactive,inactive,inactive,inactive,inactive
CN1CCCN(C(c2ccccc2)c2ccc(Cl)cc2)CC1 (configuration not stated),–,–,–,inactive,–,–,12 µM (active),–,1.69 µM (active),1.51 µM (active)
O=S(=O)(O)c1ccc2nc(-c3ccccc3)[nH]c2c1,inactive,inactive,inactive,inactive,inactive,inactive,inactive,inactive,–,inactive
Nc1c2ccccc2nc2ccccc12,–,–,–,–,–,–,–,5.01 µM (active),8.49 µM (active),7.57 µM (active)
CN1CCC(Nc2ncc3ncnc(Nc4ccc(F)c(Cl)c4)c3n2)CC1,15.1 µM (active),–,–,inactive,–,–,9.53 µM (active),–,10.7 µM (active),8.49 µM (active)
Nc1ccc2cc3ccc(N)cc3nc2c1,–,–,–,–,–,–,6.01 µM (active),–,6.01 µM (active),12 µM (active)
CC(NCCC(c1ccccc1)c1ccccc1)c1ccccc1 (configuration not stated),13.5 µM (active),–,13.5 µM (active),–,15.1 µM (active),–,4.78 µM (active),–,5.36 µM (active),6.01 µM (active)
O=C(Nc1ccc(Cl)cc1)Nc1ccc(Cl)c(Cl)c1,4.78 µM (active),7.57 µM (active),4.78 µM (active),inactive,4.26 µM (active),8.49 µM (active),3.38 µM (active),2.82 µM (active),1.35 µM (active),0.953 µM (active)
CCCCCCCCCCCCCCCC[N+](C)(C)Cc1ccccc1,15.1 µM (active),13.5 µM (active),–,–,9.53 µM (active),10.7 µM (active),12 µM (active),2.82 µM (active),8.49 µM (active),8.49 µM (active)
CCCCCCCCCCCCCC[N+](C)(C)C,4.78 µM (active),10.7 µM (active),5.36 µM (active),5.36 µM (active),6.01 µM (active),5.36 µM (active),4.26 µM (active),4.47 µM (active),6.75 µM (active),7.57 µM (active)
CCCCCCCCCCCCCCCC[n+]1ccccc1,6.01 µM (active),5.36 µM (active),6.75 µM (active),–,5.36 µM (active),7.57 µM (active),6.75 µM (active),5.62 µM (active),6.75 µM (active),6.75 µM (active)
